In PubChem BioAssay AID1159580 (chemical genetic matrix, 2015):
Screen size: about 5,500 compounds; about 2,000 (36%) were called active. About 18% were inconclusive and are not listed. No stated cut-off is given here; in the data, active means normalized growth mostly below about 0.91 (no sharp cut-off); inconclusive means no clear call, values can overlap the other calls; inactive means mostly above about 0.92. The list shows a part of the results.

Assay: chemical genetic growth profiling, strain panel (AID 1159580);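 further: tested at 20 µM; growth read once vehicle control cultures reached saturation at 30 °C; 1 = growth at the plate median or of vehicle wells; lower values mean less growth of the strain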
Details: S. cerevisiae deletion strains, growth OD
[1] = locus YAL040C, strain CLN3, hits give low values
[2] = locus YER002W, strain NOP16, hits give low values
[3] = locus YNL175C, strain NOP13, hits give low values
[4] = locus YNL197C, strain WHI3, hits give low values
[5] = locus YNL224C, strain SQS1, hits give low values
[6] = locus YOR083W, strain WHI5 (second series), hits give low values

Measured: normalized growth

CC(=O)SCC[N+](C)(C)C
inactive: [2] 1.04 | [3] 1.02 | [4] 1.02 | [5] 0.972 | [6] 0.982 | locus YPL055C, strain LGE1, hits give low values 1.01
active: [1] 1.12 [resistant]

C[N+](C)(C)CC(=O)O
inactive: [1] 0.989 | locus YDR150W, strain NUM1, hits give low values 0.995 | locus YDR363W, strain ESC2, hits give low values 1.02 | [2] 1 | locus YGR078C, strain PAC10, hits give low values 0.998 | locus YJR075W, strain HOC1, hits give low values 1.01 | locus YMR307W, strain GAS1, hits give low values 1.02 | [3] 1.01 | [4] 1 | [5] 1.01 | locus YNL322C, strain KRE1, hits give low values 1 | [6] 1.01
